We go through 7 compounds from PubChem BioAssay.

Assay [1] is described as follows: inhibitors of TNFa-induced NFkB p65 translocation, primary screen, imaging, HUVEC, MLSMR starter and 10KST1 sets (AID 438;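 active means inhibition above 20% together with a positive visual image hit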;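 further: compound added about 3h40 before a 20 min TNFalpha stimulation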;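 on inhibition: signal is the nuclear over cytoplasmic p65 intensity ratio per well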). The following applies: HUVEC TNFa-induced p65 nuclear translocation; cell count: measured here: nuclei count (cytotoxicity indicator), at 2.08 µM; inhibition: at 2 µM, stronger effect = higher value, 0% TNFa-plus-vehicle, 100% no-TNFa wells.
Assay [2] in a line: inhibitors of mutant huntingtin aggregation, primary screen, imaging, exon1htt(103Q)mCFP cells, high-content imaging (AID 483;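 active means visual image review flags a hit and inhibition of aggregation exceeds 20%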;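 further: compound exposure lasted 3 days before fixation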;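 on nuclei count: percent of the per-plate median nuclei count of sample wells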). To be noted: exon1htt(103Q)mCFP cell line, aggregate imaging, at 2 µM; inhibition of aggregation: stronger effect = higher value; nuclei count: measured here: cell count, toxicity.
Assay [3] in a line: inhibitors of E-selectin induction by TNFa, primary screen, imaging, HUVEC, immunofluorescence, MLSMR starter and 10KST1 sets (AID 487;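 active means visually confirmed hit in the image check and inhibition above 20%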;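 on inhibition: signal is fraction of cell area covered by stained E-selectin grains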;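 on nuclei count: 100% = median nuclei count of all wells on the same plate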). To be noted: HUVEC TNFalpha-induced E-selectin immunofluorescence imaging, at 2 µM; inhibition: stronger effect = higher value; nuclei count: measured here: cell number, toxicity.
In assay [4] the target is Voltage-gated potassium channel subunit beta-2 (Rattus norvegicus) (UniProt P62483). In words: KvBeta enzyme negative modulators, primary screen, biochemical, NADPH fluorescence (AID 622;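 active means fluorescence slope higher than the sample average by over 3 SD, cut at about -0.22 in these data, passing the limit was not always enough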;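 further: slope of raw intensity against log time taken from 70 to 1610 s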). The following applies: recombinant KvBeta, 4-cyanobenzaldehyde reduction, at 10 µM, stronger effect = higher value.
Sequence of Voltage-gated potassium channel subunit beta-2 (Rattus norvegicus) (P62483 whole entry, looked up): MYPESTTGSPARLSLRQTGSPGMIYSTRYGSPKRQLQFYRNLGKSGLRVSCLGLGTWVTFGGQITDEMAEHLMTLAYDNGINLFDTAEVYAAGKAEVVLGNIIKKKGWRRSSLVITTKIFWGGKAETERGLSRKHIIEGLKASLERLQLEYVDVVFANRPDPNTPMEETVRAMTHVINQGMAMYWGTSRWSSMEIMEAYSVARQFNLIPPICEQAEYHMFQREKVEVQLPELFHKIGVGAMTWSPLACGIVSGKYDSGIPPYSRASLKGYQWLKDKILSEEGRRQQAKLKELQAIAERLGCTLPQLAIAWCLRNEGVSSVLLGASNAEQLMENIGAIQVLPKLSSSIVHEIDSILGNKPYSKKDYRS
For assay [5] the target is unchanged. In words: KvBeta positive modulators, primary screen, biochemical, NADPH fluorescence (AID 623).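 Further: fluorescence intensity change per second fitted from 20 to 320 s.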 The following applies: Recombinant KvBeta, NADPH fluorescence decrease slope, 10 min; at 10 µM; stronger effect = lower value.
Assay [6] addresses Alpha-2C adrenergic receptor (Homo sapiens) (UniProt P18825). In words: modulators of alpha2C/GIRK thallium flux, primary screen, cell-based, HEK293 alpha2C/GIRK1/2 (AID 624;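 active means fluorescence slope after compound addition differing from the mean of all screened samples at 99.7% confidence, in either direction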;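 further: slope of fluorescence ratio to pre-addition baseline per second over 15 to 24 s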). To be noted: thallium flux BTC fluorescence, at 10 µM, actives lie on both sides.
Assay [7] is described as follows: inhibitors of Sendai virus-induced IRF3 signaling, primary screen, TLR/RLR signaling modifier project, cell-based, Sendai virus stimulus, luciferase, 10K MLSCN set (AID 602276;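 active means inhibition at or above 50% at 10 µM; inactive means inhibition below 50%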;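 further: firefly luciferase from ISG56 promoter only with Renilla not read in this screen; 0% = Sendai virus plus DMSO and 100% = medium plus DMSO without virus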). The following applies: HEK293 RL24 IRF3 luciferase reporter, at 10 µM, stronger effect = higher value. (In general: Reporter assays use an easily measured gene product as a stand-in for the process of interest.)

A short description of assay [8]: inhibitors of poly I:C-induced TLR3 signaling, primary screen, cell-based, poly I:C stimulus, luciferase, 10K MLSCN set (AID 602277;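 active means inhibition of the reporter signal at or above 50%; inactive means inhibition below 50%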). To be noted: HEK293-TLR3 RL24 IRF3 luciferase reporter, at 10 µM, stronger effect = higher value.
A short description of assay [9]: DUSP6 inhibitors restoring Erk phosphorylation by chemical complementation, primary imaging in DUSP6-transfected HeLa (AID 609;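 active means compounds giving at least 50% inhibition in the cell-based MKP-3 phosphatase rescue imaging test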;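 on inhibition: phospho-Erk level distribution per well compared with pooled transfected vehicle control wells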). To be noted: HeLa MKP-3 transfected, phospho-Erk imaging KS statistic, at 10 µM, cells stimulated with TPA for 15 min.
In assay [10] the target is Dual specificity protein phosphatase 6 (Homo sapiens) (UniProt Q16828). The description is as above. To be noted: HeLa MKP-3 transfected, phospho-Erk imaging KS statistic; at 10 µM; stronger effect = higher value; cells stimulated with TPA for 15 min.
Sequence of Dual specificity protein phosphatase 6 (Homo sapiens) (Q16828 whole entry, looked up): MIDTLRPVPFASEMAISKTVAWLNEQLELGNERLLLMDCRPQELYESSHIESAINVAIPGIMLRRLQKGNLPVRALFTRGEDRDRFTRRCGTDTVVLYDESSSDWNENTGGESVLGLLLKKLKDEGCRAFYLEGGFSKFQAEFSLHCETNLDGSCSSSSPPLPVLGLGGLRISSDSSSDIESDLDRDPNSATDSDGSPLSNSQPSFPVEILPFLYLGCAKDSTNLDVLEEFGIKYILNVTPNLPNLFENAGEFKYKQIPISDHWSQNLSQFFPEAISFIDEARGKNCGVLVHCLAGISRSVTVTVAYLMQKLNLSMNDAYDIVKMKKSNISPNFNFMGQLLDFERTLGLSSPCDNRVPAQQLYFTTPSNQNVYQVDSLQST
Assay [11] addresses Muscarinic acetylcholine receptor M4 (Homo sapiens) (UniProt P08173). In words: compounds altering M4/GIRK thallium flux, either direction, primary screen, M4 allosteric agonist project, cell-based, HEK293 M4/GIRK, BTC-AM (AID 625;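 active means fluorescence slope after compound addition differing from the mean of all tested samples at 99.7% confidence, mostly higher but some lower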;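 further: thallium influx through GIRK channels coupled to M4 in HEK293 cells with BTC-AM dye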). To be noted: at 10 µM, actives lie on both sides.
Assay [12] can be described thus: inhibitors of larval lipid processing in zebrafish, primary screen, whole organism, PED6 fluorescence, gall bladder and intestine (AID 686;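 active means a full or partial loss of lipid-probe fluorescence in the fish gall bladder, intestine or both, judged by eye; inactive means no fluorescence loss, or compound toxic to the fish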;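 further: larvae 5 to 7 days old with five fish per well; signal comes from phospholipase A2 cleavage of quenched PED6 carried via bile; overnight exposure to compound and PED6 before scoring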). The following applies: Zebrafish larvae PED6 lipid processing, fluorescence scoring; screened at 20 µM (by protocol).
The nature of assay [13]: inhibitors of Chlamydomonas gravitaxis, primary screen, whole organism, Chlamydomonas reinhardtii, WT vs cilia-less mutant, absorbance, 96-well (AID 463189;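 active means inhibition at or above 50% relative to wild type and mutant plate controls; inactive means inhibition below 50%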;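 further: 0% = wild type cc124 cells in DMSO and 100% = ciliumless bld1 mutant cells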). To be noted: OD600 absorbance, 2 days, at 10 µM, stronger effect = higher value.

Active and inactive are the calls of the source.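 How the source made its calls, unless noted: active means NADPH fluorescence slope more negative than the mean of all samples by about 3 SD, 99.7% confidence; inactive means the rest.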

Sequence of Alpha-2C adrenergic receptor (Homo sapiens) (P18825 whole entry, looked up): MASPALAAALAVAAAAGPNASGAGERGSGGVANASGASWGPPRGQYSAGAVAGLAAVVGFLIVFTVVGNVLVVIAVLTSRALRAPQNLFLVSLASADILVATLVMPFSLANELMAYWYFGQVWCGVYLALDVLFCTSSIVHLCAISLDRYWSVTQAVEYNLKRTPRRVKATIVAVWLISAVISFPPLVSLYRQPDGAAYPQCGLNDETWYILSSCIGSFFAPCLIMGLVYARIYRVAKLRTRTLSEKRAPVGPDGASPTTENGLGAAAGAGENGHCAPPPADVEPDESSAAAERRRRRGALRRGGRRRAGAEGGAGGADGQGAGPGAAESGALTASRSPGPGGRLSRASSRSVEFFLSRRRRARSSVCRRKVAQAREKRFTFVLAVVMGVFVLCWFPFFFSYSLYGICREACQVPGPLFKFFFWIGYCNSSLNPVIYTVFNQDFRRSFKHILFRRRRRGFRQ
Sequence of Muscarinic acetylcholine receptor M4 (Homo sapiens) (P08173 whole entry, looked up): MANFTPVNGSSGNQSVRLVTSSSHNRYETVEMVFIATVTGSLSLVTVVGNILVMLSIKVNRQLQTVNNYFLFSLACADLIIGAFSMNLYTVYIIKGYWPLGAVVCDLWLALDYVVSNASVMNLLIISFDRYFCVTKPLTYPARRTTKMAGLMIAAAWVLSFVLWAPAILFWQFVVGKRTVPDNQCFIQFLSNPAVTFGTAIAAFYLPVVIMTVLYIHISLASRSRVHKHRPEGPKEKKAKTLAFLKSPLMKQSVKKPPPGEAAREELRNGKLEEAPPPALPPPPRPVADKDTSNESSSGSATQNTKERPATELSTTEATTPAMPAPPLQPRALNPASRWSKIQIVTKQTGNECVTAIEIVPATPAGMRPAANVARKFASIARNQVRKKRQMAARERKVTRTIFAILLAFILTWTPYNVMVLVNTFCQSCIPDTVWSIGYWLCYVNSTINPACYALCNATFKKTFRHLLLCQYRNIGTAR

As a reminder, the inhibition is the relative decrease from the control value, in per cent. Consider `COc1ccc(C2N(C(=O)c3ccccc3)CCN2C(=O)c2ccccc2)cc1`, for which the cell count in assay [1] is 488. Also, the inhibition is -13.6% (inactive) in [1], -13.7% (inactive) in assay [3], 7.08% (inactive) in assay [7] and 24.3% (inactive) in assay [8]. Besides, in assay [2], the inhibition of aggregation is -2.8% (inactive). The values for the nuclei count in [2] and in assay [3] were 71.9% and 92.4%, respectively. The fluorescence slope in assay [4] is -0.427 (inactive). In addition, in [5], the NADPH fluorescence slope is -7.3e-05 (inactive). In [6], the slope was 0.00622 (inactive).

For `O=C(c1cnn2c1NC(c1ccco1)CC2C(F)(F)F)N1CCN(c2cccc(Cl)c2)CC1` (centres undefined), in assay [1], the cell count came out at 313. In addition, the inhibition was -3.8% (inactive) in assay [1], -38.6% (inactive) in assay [3], 46.3% (inactive) in assay [7] and 19.8% (inactive) in assay [8]. In assay [2], the inhibition of aggregation was -7.8% (inactive). For the same compound, the nuclei count in assay [2] came out at 114%; in assay [3], 126%. Further, in assay [4], the fluorescence slope was -0.382 (inactive). Also, in [5], the NADPH fluorescence slope is -6e-05 (inactive). In addition, in [6], the slope is 0.00418 (inactive).

Take `CC1=C(C(=O)Nc2ccccc2)C(c2ccco2)C(C#N)=C(SCC(=O)Nc2cccc(C)c2C)N1` (centres undefined): in [1], the cell count came to 625. The inhibition in [1] is 15.7% (inactive); in assay [3], -16.6% (inactive); in [7], 9.65% (inactive); in assay [8], 21.2% (inactive). In addition, the inhibition of aggregation in assay [2] is 16% (inactive). Also, the values for the nuclei count in [2] and in assay [3] were 89.5% and 129%, respectively. Further, the fluorescence slope in [4] is -0.412 (inactive). For the same compound, in assay [5], the NADPH fluorescence slope is -1.1e-05 (inactive). Further, the slope in assay [6] is 0.00681 (inactive).

`Cc1ccccc1-n1c(=O)cc(N2CCN(C(=O)c3ccco3)CC2)[nH]c1=O`: in assay [1], the cell count stood at 543. Also, the inhibition in assay [1] was 12.5% (inactive); in [3], -8.4% (inactive); in assay [7], 13.5% (inactive); in [8], 12.4% (inactive). The inhibition of aggregation in assay [2] was 6.9% (inactive). Also, the nuclei count came to 116% in assay [2] and 99.7% in assay [3]. Besides, the fluorescence slope in [4] was -0.598 (inactive). In [5], the NADPH fluorescence slope was 1.7e-05 (inactive). In addition, the slope in assay [6] is 0.00562 (inactive).

Take `COc1ccc(S(=O)(=O)N2CCCC(C(=O)NCc3ccccn3)C2)cc1` (centres undefined): in [1], the cell count amounted to 291. In addition, the inhibition in [1] was -2.2% (inactive); in [3] it was 1.9% (inactive); in assay [7], 12.7% (inactive); in [8] it was 35.6% (inactive). Further, in assay [2], the inhibition of aggregation is 8.2% (inactive). For the same compound, the results for the nuclei count in assay [2] and in assay [3] were 72.3% and 76.8%, respectively. Besides, in assay [4], the fluorescence slope was -0.477 (inactive). Further, in assay [5], the NADPH fluorescence slope is -2.4e-05 (inactive). Further, the slope in assay [6] was 0.00625 (inactive).

For `O=C(c1csc2ccccc12)n1cccn1`, the cell count in [1] was found to be 327. In addition, the inhibition was 5.6% (inactive) in assay [1], 4.5% (inactive) in assay [3], 19% (inactive) in assay [7] and 21.3% (inactive) in assay [8]. The inhibition of aggregation in assay [2] is 6% (inactive). Also, the results for the nuclei count in assay [2] and in assay [3] were 99.2% and 105%, respectively. The fluorescence slope in assay [4] is -0.502 (inactive). The NADPH fluorescence slope in [5] was -3.1e-05 (inactive). Besides, in [6], the slope was 0.00494 (inactive).

With `O=C(CC(c1ccco1)S(=O)(=O)c1ccccc1)c1ccc(F)cc1` (centres undefined), the cell count in assay [1] amounted to 585. Moreover, the inhibition in assay [1] was -2% (inactive); in [3] it was -105% (inactive); in [10], -14.6% (inactive); in assay [13], 28.8% (inactive). Moreover, in assay [3], the nuclei count came to 138%. Moreover, the z-score was -0.324 in assay [9] (measured here: cell density z-score); 0.355 in assay [9] (measured here: nuclear c-Myc green intensity z-score); 1.32 in assay [9] (measured here: nuclear pErk red intensity z-score, stronger effect = higher value). Besides, the fluorescence slope in assay [4] is -0.413 (inactive); in assay [11] it was 0.00466 (inactive). In assay [5], the NADPH fluorescence slope was -0.000113 (inactive). Also, the call in assay [12] was inactive.
